# The full list was thinned out, with hits kept by preference.
# LmPK inhibitor: qHTS Assay for Inhibitors of Leishmania Mexicana Pyruvate Kinase (LmPK). Potency, µM (top dose mostly 57.5 µM), for the others: top-dose activity change, negative = inhibition, actives largely listed as inhibitors. hit rate 0.37% among 290,000. Q27686. AID 1721, 2009. purified LmPK, Kinase-Glo ATP luminescence, 1 h; further: potency means the concentration at half of the fitted maximal effect; on the % scale 0 is the no-effect control and ±100 the full control effect
# Target sequence (Q27686 whole entry, looked up): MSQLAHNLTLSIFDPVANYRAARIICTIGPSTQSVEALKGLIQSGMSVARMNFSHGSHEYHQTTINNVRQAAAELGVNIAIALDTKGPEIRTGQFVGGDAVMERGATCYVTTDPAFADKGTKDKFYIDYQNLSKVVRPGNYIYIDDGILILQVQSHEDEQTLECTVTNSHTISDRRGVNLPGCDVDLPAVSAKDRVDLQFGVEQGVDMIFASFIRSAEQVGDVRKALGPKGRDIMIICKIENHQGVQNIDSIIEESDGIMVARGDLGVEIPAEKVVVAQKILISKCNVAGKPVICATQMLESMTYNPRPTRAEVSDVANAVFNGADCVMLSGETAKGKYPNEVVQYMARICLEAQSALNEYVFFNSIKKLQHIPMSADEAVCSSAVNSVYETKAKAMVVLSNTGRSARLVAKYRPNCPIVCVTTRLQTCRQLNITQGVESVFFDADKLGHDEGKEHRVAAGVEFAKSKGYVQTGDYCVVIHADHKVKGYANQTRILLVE
#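 Kinase-Glo luminescence read after 1 h RT reaction of 0.1 nM LmPK with 0.5 mM PEP and 0.1 mM ADP. Activity scaled between uninhibited and enzyme-free controls.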
# CHX counter: Cycloheximide Counterscreen for Small Molecule Inhibitors of Shiga Toxin. cell reporter, cycloheximide protein synthesis inhibition counterscreen. max response, %. hit rate 12% among 300,000; in the data active means max response mostly above about 13%, no sharp cut-off; inactive means mostly below about 14%; further: read at 38.3 µM for the half of the compounds with a filed dose; 0% is about no effect
# TbPYK inhibitor: qHTS of Trypanosoma Brucei Inhibitors | Potency, µM (series often up to 76.8 µM), for the others: at the highest dose activity, negative = inhibition, most hits filed as inhibitors | TbPYK enzyme, Kinase-Glo Plus ATP luminescence, 45 min | hit rate 0.12% among 410,000 | pyruvate kinase (Trypanosoma brucei), Q57TT1 | AID 624173, 2012; further: potency means the concentration at half of the fitted maximal effect; on the % scale 0 is the no-effect control and ±100 the full control effect; nearly all actives have a fitted effect of over 50% in size
#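 Luminescence from Kinase-Glo Plus, added after a 45-minute room-temperature reaction, served as the end-point read-out. The enzyme and substrate were preincubated with compound before ADP (130 uM final) initiated turnover. Concentration-effect curves came from normalized qHTS data.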
# Sm TGR inh: qHTS Assay for the Inhibitors of Schistosoma Mansoni Peroxiredoxins; Schistosoma mansoni thioredoxin glutathione reductase (TGR), Q962Y6; AID 485364, 2010; hit rate 3% among 360,000; purified TGR, DTNB reduction, TNB absorbance 405 nm; Potency, µM (highest dose often 114 µM), for the others: at the highest dose activity change, negative = inhibition, most hits filed as inhibitors; further: potency means the concentration at half of the fitted maximal effect; on the % scale 0 is the no-effect control and ±100 the full control effect; nearly all actives have a fitted effect of over 60% in size
#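 First, TGR (20 nM dispensed) and NADPH were mixed with compound. Second, a 15 min room-temperature incubation followed. Third, further NADPH and then DTNB were added to start the reaction. Finally, TNB absorbance was monitored kinetically.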
# Giardia FBPA inh: qHTS Assay for Inhibitors of Fructose-1,6-bisphosphate Aldolase from Giardia Lamblia; hit rate 0.71% among 290,000; A8B2U2; Potency, µM (highest dose often 59.6 µM), for inactives: at the highest dose activity, negative = inhibition, most hits filed as inhibitors; AID 2451, 2010; purified Giardia FBPA; further: potency means the concentration at half of the fitted maximal effect; on the % scale 0 is the no-effect control and ±100 the full control effect; nearly all actives have a fitted effect of over 55% in size
#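 40 nM FBPA preincubated 10 min at RT with compound (up to 57.5 uM final), then substrate plus GAPDH/TPI/NAD/arsenate coupling and diaphorase/resazurin added. Fluorescence read after 20 min at RT, 525/598 nm.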
# Shiga inhibitor: A qHTS for Small Molecule Inhibitors of Shiga Toxin; Vero cells, Shiga toxin protein synthesis inhibition reporter; inhibition, % at 38.7 µM; hit rate 9.2% among 290,000; in the data active means inhibition mostly above about 28%, no sharp cut-off; inactive means mostly below about 43%; further: 0% is about no effect
# * marks the source's active call; other numbers are inactive results; ? = inconclusive; nt = not tested or not shown; [ ] = dose if it differs, or a comment. Unless noted, the call rests on the fitted dose curve; in most records, active means well fitted curve in the direction sought with a large enough effect; inconclusive means small, poorly fitted or top-dose-only effect, or another doubt; inactive means no such curve, though single readings can be large; an effect the other way counts as inactive or inconclusive.
SMILES,LmPK inhibitor,CHX counter,TbPYK inhibitor,Sm TGR inh,Giardia FBPA inh,Shiga inhibitor
CCCCCOc1ccc(C)cc1CN(CCCl)CCCl,-1%,2,0%,11µM*,-24%,3
COc1cc(SC)ccc1C(=O)Nc1ccncc1,3%,33*,-2%,nt,1%,50
O=S(=O)(c1ccc(Cl)cc1)N1CCN(c2nc(-c3cccc(Br)c3)nc3ccccc23)CC1,nt,-4,nt,nt,nt,-8
CCCc1cc(=O)[nH]c(SCc2csc(-c3ccccc3)n2)n1,1%,14,-1%,-12%,-1%,4
COc1ccc(/C(N)=N/OC(=O)Cc2ccccc2OC)cc1,1%,39*,0%,0%,1%,36*
CN1c2ccccc2SC2C(c3ccccc3)=NOC21 (centres undefined),nt,nt,-2%,nt,nt,nt
O=C(Nc1cccc(C(F)(F)F)c1)c1cc(-c2ccc3c(c2)OCCO3)on1,nt,nt,-6%,-1%,nt,nt
COc1cc(NC(=O)CSc2nc3ccccc3cc2Cc2ccccc2)cc(OC)c1,-6%,-1,-3%,2%,-12%,-9
Cc1ccc(SCc2nc(N)nc(Nc3ccccc3C)n2)c(C)c1,0%,17,-6%,-6%,-3%,47*
Cc1cc(N/C=C/C(=O)c2cccc3ccccc23)no1,3%,11,1%,12%,5%,27
CN(C)c1ccc(/C=N/NC(=O)c2ccco2)cc1,16µM*,41*,-19%,-12%,-5%,73
Nn1c(SCC(=O)Nc2ccc3c(c2)OCO3)nnc1-c1ccccc1,7%,22*,3%,2%,1%,27
CCOc1cccc(C(=O)NC2CCCCC2)c1,0%,30*,8%,3%,0%,101*
O=C(O)c1cc(N/N=C/c2cccs2)ccc1Cl,-4%,49*,nt,7%,-3%,95*
CCOC(=O)c1cnn(-c2ccc(C(F)(F)F)cn2)c1N,-7%,40*,4%,-3%,4%,77*
O=C(NCc1ccccc1)c1cccc(S(=O)(=O)NCc2ccccc2)c1,1%,-2,-2%,-11%,5%,-6
CSc1nsc(SCc2ccc(F)cc2)n1,-7%,13*,-3%,6%,-10%,8
COc1ccc(N2CSC3=C(C#N)C(c4ccc(OC)c(OC)c4)CC(=O)N3C2)c(OC)c1 (centres undefined),0%,-3,7.9µM*,7.9µM*,1.4µM*,-11
O=C1CC[C@@H](C(=O)N[C@@H](Cc2cnc[nH]2)C(=O)N[C@@H](Cc2c[nH]c3ccccc23)C(=O)N[C@@H](CO)C(=O)N[C@@H](Cc2ccc(O)cc2)C(=O)O)N1,nt,20,nt,nt,0%,-2
O=c1cc(-c2cc3ccccc3oc2=O)c2ccc(O)cc2o1,nt,nt,nt,nt,11%,nt
CCOc1ccc(-c2csc(NC(=O)CSC3=NC(=O)CN3C(C)=O)n2)c2ccccc12,-2%,-6,7%,-12%,-6%,-10
CCCCC(=O)N1CCN(c2nc3ccc(Br)cc3s2)CC1,-6%,26*,1%,-4%,nt,45*
COc1ccc(C(=O)Nc2nc3ccccc3[nH]2)cc1OC,-7%,42*,-3%,0%,-14%,86*
Cc1ccc2cccc(NC(=O)C(C)Oc3ccc(Cl)cc3Cl)c2n1 (centres undefined),nt,nt,-2%,1%,nt,nt
Cc1ccc(C(=O)n2c(-c3ccccc3)cnc2SCC(=O)Nc2ccc(C)cc2C)cc1,-2%,-2,0%,10%,2%,48*
SMILES,LmPK inhibitor,CHX counter,TbPYK inhibitor,Sm TGR inh,Giardia FBPA inh,Shiga inhibitor
COc1ccc2c(c1)CCc1c(C(=O)NCc3ccc(F)cc3)noc1-2,3%,-1,2%,-21%,-9%,4
Cc1cccc(N(C)c2ncnc3onc(-c4ccc(F)cc4)c23)c1C,-4%,-1,-4%,0%,-2%,-3
CCOC(=O)C1CCCN(C(=O)c2ccc3nc(-c4cccc(OC)c4)oc3c2)C1 (centres undefined),-3%,32*,1%,-1%,-1%,72*
O=S(=O)(Nc1cc(F)ccc1F)c1cccc2nonc12,-7%,2,1%,?,-17%,11
N#CC1(C#N)C(c2ccccc2)OC23CCCCCC2C1(C#N)C(=N)O3 (centres undefined),-5%,-5,0%,25µM*,-25%,-10
COc1ccc2oc(C(=O)OCC(=O)NC3CCCC3)c(C)c2c1,3%,38*,-1%,2%,2%,71*
COc1ccc(NC2=Nc3cccc4cccc2c34)cc1OC,-1%,9,2%,-22%,-13%,-3
O=C1OCC/C1=C\NCCCCCCCCN/C=C1\CCOC1=O,nt,nt,-5%,nt,nt,nt
Cc1ccccc1CN1CCNC(=O)C1CC(=O)NCCN1CCCCC1=O (centres undefined),-16%,1,-4%,?,nt,-6
Cc1ccc2oc(=O)c3cc(C(=O)NCCCN4C(C)CCCC4C)sc3c2c1 (centres undefined),13%,-1,-3%,-19%,nt,-3
O=C(NCc1ccc2c(c1)OCO2)c1nc(S(=O)(=O)Cc2ccccc2F)ncc1Cl,-3%,26*,0%,25µM*,-2%,26
O=C(N/N=C/c1ccccn1)c1sc2ccccc2c1Cl,4%,44*,-2%,4%,5µM*,89*
CC(C)=CC(=O)OCc1cc([N+](=O)[O-])cc2c1OCOC2,-1%,65*,0%,-1%,4%,88*
CCC1CCCCN1C(=O)CSc1nc2c([nH]c3ccccc32)c(=O)n1-c1ccc(OC)cc1 (centres undefined),nt,nt,1%,-5%,nt,nt
C=CCNc1nc2c3ccccc3n(C(C)=O)c2s1,-9%,24,-27%,-13%,?,129*
C=C1C2=CC(=O)OC(c3ccoc3)[C@]2(C)CCC1[C@]1(C)C=CC(=O)C(C)(C)C1CC(=O)OC (some centres undefined),nt,nt,nt,nt,-12%,nt
CCn1ccc2cc(S(=O)(=O)N3CCCN(C(=O)NCC(C)C)CC3)ccc21,nt,nt,0%,-10%,nt,nt
O=C(Cn1cnc2c(NCc3ccccc3)ncnc21)NCc1nc2ccccc2[nH]1,nt,nt,-1%,nt,nt,nt
CC(C)N1CC(O)=C(c2nc3ccccc3[nH]2)C1=N,1%,52*,3%,-4%,-7%,77*
Brc1ccccc1/C=N/Nc1ccc2ccccc2n1,-6%,44*,0%,0%,1%,65*
COc1ccc(CC(=O)NNc2ncnc3c2cnn3-c2ccc(C)cc2)cc1OC,5%,15*,-4%,-2%,9%,33
COc1ccc(-c2csc(/N=C/N(C)C)n2)cc1OC,1%,18*,-1%,0%,-1%,42
